# Experimental data as given in article PMC7862700, “An all-to-all approach to the identification of sequence-specific readers for epigenetic DNA modifications on cytosine”.
# Key:
# Assay in all cases: DAPPL (digital affinity profiling via proximity ligation, sequencing); 10 mM Tris-HCl pH 7.5, 50 mM NaCl, 1 mM DTT, 4% glycerol, room temperature, 30 min; GST-TFs on glutathione beads, 16-mer random dsDNA library, 0.1% formaldehyde crosslink after washing; high values mean tight binding
# FLI1 = molecular target: T1, FLI1 (Homo sapiens, UniProt Q01543 1-452); settings: protein: recombinant; tags: N-terminal GST; dsDNA, one strand shown
# T1 sequence: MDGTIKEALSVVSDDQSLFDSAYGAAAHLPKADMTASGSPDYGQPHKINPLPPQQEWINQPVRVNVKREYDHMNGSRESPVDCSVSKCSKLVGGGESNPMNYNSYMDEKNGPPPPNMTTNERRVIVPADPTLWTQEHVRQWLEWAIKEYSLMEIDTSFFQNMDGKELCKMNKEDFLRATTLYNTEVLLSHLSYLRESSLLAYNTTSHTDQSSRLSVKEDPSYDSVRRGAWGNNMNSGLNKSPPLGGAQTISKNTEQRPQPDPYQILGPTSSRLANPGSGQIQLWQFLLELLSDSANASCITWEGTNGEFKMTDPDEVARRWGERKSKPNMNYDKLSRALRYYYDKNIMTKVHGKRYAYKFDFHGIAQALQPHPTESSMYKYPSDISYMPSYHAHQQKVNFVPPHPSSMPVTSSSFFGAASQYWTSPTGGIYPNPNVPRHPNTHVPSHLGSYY
# Method in brief: (§1)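 A tag-only sample was pooled with DNA-barcoded human transcription factors that had been expressed in yeast as GST fusions and captured on glutathione beads. The pools were incubated for 30 min at room temperature with 200 nmole of a random double-stranded 16-mer DNA library in Tris/NaCl/DTT/glycerol buffer, then washed, crosslinked with 0.1% formaldehyde, proximity-ligated (BsaI/T4 ligase, 1 h, 37 °C), PCR-amplified and sequenced on an Illumina NextSeq500. Binding signal is each hexamer's read frequency for a factor divided by its frequency for the tag-only sample.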
# ELK1 = molecular target: T2, ELK1 (Homo sapiens, UniProt P19419 1-428); settings: protein: recombinant; tags: N-terminal GST; dsDNA, one strand shown
# T2 sequence: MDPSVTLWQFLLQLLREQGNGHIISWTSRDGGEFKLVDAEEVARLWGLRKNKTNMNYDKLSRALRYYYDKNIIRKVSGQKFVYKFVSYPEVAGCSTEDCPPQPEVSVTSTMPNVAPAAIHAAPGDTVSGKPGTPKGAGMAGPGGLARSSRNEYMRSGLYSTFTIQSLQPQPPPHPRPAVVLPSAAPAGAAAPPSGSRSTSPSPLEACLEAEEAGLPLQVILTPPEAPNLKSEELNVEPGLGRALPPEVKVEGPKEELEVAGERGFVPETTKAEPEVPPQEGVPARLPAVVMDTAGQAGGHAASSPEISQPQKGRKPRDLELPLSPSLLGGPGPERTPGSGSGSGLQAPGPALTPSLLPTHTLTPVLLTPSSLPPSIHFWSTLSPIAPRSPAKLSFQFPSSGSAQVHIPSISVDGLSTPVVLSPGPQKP
# Method in brief: as §1
# GABPA = molecular target: T3, GABPA (Homo sapiens, UniProt Q06546 1-454); settings: protein: recombinant; tags: N-terminal GST; dsDNA, one strand shown
# T3 sequence: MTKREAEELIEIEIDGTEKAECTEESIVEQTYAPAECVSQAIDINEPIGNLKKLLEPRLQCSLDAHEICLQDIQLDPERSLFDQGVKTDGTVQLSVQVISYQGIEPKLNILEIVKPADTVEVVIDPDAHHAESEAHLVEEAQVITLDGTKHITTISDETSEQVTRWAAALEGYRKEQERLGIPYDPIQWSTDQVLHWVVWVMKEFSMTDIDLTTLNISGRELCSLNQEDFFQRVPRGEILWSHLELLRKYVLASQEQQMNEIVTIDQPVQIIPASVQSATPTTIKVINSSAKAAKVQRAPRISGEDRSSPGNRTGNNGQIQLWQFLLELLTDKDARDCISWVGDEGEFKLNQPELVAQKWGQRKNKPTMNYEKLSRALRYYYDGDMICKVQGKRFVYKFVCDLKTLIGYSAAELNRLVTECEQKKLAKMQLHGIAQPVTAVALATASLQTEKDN
# Method in brief: as §1
# ERG = molecular target: T4, ERG (Homo sapiens, UniProt P11308 1-479); settings: protein: recombinant; tags: N-terminal GST; dsDNA, one strand shown
# T4 sequence: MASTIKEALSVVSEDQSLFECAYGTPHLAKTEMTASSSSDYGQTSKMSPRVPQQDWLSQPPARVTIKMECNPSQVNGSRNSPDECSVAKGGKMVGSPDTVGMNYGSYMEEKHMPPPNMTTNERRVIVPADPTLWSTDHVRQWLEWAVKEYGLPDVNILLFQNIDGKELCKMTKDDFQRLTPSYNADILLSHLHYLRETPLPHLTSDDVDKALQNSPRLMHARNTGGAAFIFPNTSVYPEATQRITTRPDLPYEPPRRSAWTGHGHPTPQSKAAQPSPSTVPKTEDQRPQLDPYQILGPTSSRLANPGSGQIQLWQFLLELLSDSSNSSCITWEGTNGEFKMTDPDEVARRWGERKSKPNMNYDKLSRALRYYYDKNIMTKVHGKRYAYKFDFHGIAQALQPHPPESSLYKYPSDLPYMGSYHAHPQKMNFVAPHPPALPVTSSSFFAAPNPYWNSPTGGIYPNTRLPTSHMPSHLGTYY
# Method in brief: as §1
# ELF1 = ELF1 (Homo sapiens, UniProt P32519 1-619); settings: protein: recombinant; tags: N-terminal GST; dsDNA, one strand shown
# Method in brief: as §1
# EHF = molecular target: T5, EHF (Homo sapiens, UniProt Q9NZC4 1-300); settings: protein: recombinant; tags: N-terminal GST; dsDNA, one strand shown
# T5 sequence: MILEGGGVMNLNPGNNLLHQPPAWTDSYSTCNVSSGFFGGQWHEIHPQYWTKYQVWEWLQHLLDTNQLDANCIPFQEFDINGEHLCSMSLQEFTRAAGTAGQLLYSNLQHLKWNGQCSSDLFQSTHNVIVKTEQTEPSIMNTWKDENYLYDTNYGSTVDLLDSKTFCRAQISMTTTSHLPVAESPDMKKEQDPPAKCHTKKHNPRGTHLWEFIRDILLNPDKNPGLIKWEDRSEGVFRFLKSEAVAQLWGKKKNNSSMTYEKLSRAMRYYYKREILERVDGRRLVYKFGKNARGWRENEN
# Method in brief: as §1
# SPI1 = SPI1 (Homo sapiens, UniProt P17947 1-270); settings: protein: recombinant; tags: N-terminal GST; dsDNA, one strand shown
# Method in brief: as §1
# SPIB = SPIB (Homo sapiens, UniProt Q01892 1-262); settings: protein: recombinant; tags: N-terminal GST; dsDNA, one strand shown
# Method in brief: as §1
# ELK3 = molecular target: T6, ELK3 (Homo sapiens, UniProt P41970 1-407); settings: protein: recombinant; tags: N-terminal GST; dsDNA, one strand shown
# T6 sequence: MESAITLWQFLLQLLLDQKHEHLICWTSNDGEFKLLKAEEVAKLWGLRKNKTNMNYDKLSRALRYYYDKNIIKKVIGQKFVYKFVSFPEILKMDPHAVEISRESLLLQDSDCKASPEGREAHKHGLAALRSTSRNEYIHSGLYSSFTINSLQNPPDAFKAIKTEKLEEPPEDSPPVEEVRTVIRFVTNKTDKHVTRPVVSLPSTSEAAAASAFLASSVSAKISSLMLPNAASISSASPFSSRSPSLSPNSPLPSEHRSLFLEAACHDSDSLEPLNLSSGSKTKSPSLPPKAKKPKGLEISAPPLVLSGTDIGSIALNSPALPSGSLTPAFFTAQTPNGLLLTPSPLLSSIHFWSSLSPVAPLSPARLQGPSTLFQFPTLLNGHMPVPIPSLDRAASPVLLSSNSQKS
# Method in brief: as §1
# FEV = molecular target: T7, FEV (Homo sapiens, UniProt Q99581 1-238); settings: protein: recombinant; tags: N-terminal GST; dsDNA, one strand shown
# T7 sequence: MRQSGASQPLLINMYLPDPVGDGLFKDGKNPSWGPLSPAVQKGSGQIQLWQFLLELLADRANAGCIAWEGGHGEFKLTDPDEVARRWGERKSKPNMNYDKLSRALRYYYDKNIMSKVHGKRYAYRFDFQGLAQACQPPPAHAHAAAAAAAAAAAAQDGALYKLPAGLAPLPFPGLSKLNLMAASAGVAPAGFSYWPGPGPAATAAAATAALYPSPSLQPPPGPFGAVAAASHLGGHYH
# Method in brief: as §1
# ETV5 = ETV5 (Homo sapiens, UniProt P41161 1-510); settings: protein: recombinant; tags: N-terminal GST; dsDNA, one strand shown
# Method in brief: as §1
# HSF1 = HSF1 (Homo sapiens, UniProt Q00613 1-529); settings: protein: recombinant; tags: N-terminal GST; chain copies: 3; dsDNA, one strand shown
# Method in brief: as §1
# SPIC = molecular target: T8, SPIC (Homo sapiens, UniProt Q8N5J4 1-248); settings: protein: recombinant; tags: N-terminal GST; dsDNA, one strand shown
# T8 sequence: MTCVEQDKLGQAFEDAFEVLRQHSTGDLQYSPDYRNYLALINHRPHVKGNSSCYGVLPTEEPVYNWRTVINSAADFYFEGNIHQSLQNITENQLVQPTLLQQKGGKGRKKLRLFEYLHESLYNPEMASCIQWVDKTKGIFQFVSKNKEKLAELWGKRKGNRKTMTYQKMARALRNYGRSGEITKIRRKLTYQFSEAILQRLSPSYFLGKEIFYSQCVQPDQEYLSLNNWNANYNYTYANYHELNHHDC
# Method in brief: as §1
# ELF4 = ELF4 (Homo sapiens, UniProt Q99607 1-663); settings: protein: recombinant; tags: N-terminal GST; dsDNA, one strand shown
# Method in brief: as §1
# ELK4 = molecular target: T9, ELK4 (Homo sapiens, UniProt P28324-2 1-405); settings: protein: recombinant; tags: N-terminal GST; dsDNA, one strand shown
# T9 sequence: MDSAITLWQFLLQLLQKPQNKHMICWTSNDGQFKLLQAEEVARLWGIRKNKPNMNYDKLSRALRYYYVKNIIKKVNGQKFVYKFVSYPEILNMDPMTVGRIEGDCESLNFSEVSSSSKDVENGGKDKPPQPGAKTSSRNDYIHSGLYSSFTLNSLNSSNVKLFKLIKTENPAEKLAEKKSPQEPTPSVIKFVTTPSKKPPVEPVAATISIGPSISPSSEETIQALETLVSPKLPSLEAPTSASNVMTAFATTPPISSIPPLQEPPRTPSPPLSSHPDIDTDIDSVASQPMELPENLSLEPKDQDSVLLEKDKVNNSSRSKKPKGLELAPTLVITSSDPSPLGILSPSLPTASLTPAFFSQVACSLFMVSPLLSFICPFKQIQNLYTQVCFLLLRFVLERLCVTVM
# Method in brief: as §1
# ETV2 = molecular target: T10, ETV2 (Homo sapiens, UniProt O00321 1-342); settings: protein: recombinant; tags: N-terminal GST; dsDNA, one strand shown
# T10 sequence: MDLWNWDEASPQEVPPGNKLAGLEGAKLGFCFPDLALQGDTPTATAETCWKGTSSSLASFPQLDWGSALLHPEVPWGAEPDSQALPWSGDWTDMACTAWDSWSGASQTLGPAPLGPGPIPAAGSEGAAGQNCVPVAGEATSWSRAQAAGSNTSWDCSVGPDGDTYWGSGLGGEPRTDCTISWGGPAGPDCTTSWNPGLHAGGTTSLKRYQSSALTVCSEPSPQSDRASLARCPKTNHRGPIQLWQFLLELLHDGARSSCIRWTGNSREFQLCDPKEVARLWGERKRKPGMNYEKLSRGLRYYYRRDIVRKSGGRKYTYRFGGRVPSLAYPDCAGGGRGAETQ
# Method in brief: as §1
# ELF3 = molecular target: T11, ELF3 (Homo sapiens, UniProt P78545 1-371); settings: protein: recombinant; tags: N-terminal GST; dsDNA, one strand shown
# T11 sequence: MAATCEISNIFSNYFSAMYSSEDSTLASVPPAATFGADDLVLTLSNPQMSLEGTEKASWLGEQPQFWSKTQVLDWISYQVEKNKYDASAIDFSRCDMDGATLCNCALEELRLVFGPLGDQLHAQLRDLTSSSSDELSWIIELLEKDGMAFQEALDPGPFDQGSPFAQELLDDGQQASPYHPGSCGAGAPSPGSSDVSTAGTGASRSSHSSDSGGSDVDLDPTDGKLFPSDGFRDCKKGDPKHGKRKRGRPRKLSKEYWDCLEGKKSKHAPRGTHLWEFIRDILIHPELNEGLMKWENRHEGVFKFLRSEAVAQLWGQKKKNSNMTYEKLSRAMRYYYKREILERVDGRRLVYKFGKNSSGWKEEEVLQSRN
# Method in brief: as §1
# CRX = CRX (Homo sapiens, UniProt O43186 1-299); settings: protein: recombinant; tags: N-terminal GST; dsDNA, one strand shown
# Method in brief: as §1
# ETV1 = ETV1 (Homo sapiens, UniProt P50549 1-477); settings: protein: recombinant; tags: N-terminal GST; dsDNA, one strand shown
# Method in brief: as §1
# Chain of CRX (O43186 whole entry): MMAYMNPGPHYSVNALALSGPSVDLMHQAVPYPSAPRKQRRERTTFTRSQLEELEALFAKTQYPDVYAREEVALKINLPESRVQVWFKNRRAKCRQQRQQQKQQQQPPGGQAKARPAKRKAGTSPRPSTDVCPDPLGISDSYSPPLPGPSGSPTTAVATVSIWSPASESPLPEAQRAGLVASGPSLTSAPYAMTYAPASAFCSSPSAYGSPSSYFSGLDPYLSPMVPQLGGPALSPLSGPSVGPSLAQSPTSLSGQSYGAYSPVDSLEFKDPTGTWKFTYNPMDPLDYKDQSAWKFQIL
# Chain of SPIB (Q01892 whole entry): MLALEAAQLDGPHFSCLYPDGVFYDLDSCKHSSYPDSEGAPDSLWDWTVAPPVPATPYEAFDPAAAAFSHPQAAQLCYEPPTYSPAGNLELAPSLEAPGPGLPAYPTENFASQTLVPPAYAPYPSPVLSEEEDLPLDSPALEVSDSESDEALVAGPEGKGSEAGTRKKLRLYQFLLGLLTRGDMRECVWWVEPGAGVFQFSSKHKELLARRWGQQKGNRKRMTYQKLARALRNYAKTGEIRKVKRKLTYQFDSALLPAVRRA
# Chain of HSF1 (Q00613 whole entry): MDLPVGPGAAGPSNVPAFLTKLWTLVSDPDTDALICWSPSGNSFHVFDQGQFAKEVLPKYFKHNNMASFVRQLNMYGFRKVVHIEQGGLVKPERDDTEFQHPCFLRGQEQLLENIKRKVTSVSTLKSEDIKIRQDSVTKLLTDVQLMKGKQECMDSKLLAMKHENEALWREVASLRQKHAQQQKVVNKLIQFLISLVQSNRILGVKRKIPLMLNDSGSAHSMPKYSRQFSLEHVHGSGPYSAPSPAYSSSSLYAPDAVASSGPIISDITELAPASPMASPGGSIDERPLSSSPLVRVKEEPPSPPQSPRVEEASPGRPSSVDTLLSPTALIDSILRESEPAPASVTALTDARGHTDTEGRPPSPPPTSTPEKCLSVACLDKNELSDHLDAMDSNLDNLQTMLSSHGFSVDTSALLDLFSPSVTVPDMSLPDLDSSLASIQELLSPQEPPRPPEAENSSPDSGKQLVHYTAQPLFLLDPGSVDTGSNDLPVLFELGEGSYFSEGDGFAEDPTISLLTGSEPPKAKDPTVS
# Chain of ELF1 (P32519 whole entry): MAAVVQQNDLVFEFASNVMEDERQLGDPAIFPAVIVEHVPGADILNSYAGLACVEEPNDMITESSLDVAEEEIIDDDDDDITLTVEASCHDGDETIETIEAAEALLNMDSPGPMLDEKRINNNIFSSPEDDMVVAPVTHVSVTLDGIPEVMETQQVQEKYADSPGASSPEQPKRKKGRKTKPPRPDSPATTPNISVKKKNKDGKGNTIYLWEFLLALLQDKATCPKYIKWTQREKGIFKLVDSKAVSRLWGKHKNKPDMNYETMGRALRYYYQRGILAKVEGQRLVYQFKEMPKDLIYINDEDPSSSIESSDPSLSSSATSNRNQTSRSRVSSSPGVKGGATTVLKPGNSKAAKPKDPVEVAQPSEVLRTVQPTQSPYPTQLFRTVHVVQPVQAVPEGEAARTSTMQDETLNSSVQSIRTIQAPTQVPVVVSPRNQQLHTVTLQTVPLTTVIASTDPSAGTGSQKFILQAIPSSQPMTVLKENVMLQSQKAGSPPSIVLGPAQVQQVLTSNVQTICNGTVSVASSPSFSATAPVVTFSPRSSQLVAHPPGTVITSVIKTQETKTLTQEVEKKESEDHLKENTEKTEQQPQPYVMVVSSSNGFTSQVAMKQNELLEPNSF
# Chain of ETV1 (P50549 whole entry): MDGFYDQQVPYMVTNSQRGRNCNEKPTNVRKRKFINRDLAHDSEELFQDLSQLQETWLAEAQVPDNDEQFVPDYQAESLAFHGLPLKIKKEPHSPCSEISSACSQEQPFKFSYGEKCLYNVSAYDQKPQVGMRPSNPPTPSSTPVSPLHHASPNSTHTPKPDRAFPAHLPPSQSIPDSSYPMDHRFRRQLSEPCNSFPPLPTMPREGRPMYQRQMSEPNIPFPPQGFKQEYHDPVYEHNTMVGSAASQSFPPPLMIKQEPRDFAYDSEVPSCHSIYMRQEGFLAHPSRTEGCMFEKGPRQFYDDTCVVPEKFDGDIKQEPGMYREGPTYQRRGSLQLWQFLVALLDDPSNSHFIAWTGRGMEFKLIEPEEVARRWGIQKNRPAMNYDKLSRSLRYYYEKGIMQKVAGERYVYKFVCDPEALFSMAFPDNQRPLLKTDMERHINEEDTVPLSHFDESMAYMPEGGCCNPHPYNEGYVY
# Chain of ELF4 (Q99607 whole entry): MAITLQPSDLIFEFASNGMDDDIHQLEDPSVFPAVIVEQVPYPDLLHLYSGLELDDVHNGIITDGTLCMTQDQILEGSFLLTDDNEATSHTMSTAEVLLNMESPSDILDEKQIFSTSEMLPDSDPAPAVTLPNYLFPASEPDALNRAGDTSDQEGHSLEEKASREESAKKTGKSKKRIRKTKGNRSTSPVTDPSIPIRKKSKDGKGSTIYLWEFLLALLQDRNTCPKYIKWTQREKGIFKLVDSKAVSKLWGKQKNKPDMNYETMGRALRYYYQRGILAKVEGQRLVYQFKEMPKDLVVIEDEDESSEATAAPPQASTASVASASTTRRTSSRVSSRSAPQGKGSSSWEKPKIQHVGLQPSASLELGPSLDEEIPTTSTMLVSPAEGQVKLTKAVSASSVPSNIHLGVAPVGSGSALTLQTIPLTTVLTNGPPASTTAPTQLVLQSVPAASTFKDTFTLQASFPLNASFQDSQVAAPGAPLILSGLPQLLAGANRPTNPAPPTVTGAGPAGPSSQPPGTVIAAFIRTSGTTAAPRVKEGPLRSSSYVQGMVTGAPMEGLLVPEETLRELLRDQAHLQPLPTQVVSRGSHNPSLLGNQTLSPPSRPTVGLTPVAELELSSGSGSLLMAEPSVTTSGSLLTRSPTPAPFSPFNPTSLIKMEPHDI
# Chain of ETV5 (P41161 whole entry): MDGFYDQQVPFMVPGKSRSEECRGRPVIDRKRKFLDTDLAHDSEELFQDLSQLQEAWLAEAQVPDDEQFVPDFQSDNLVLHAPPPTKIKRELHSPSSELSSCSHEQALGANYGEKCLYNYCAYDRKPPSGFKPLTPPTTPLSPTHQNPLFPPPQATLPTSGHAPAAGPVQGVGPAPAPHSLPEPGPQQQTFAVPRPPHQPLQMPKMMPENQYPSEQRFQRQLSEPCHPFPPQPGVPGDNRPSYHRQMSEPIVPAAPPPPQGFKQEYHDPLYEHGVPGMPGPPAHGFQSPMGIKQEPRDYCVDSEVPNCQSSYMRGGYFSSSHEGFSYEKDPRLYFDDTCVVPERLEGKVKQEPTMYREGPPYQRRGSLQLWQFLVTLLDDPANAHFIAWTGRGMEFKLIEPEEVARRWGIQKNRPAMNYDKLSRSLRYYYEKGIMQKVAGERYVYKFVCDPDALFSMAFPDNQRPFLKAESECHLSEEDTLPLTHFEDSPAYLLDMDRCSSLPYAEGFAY
sequence,measurement,setting,value
TCTGCT,binding signal,FLI1,"1.26 fold enrichment (6-mer frequency, TF over GST control)"
same,binding signal,ELK1,"1.3 fold enrichment (6-mer frequency, TF over GST control)"
same,binding signal,GABPA,"1.33 fold enrichment (6-mer frequency, TF over GST control)"
same,binding signal,ERG,"1.22 fold enrichment (6-mer frequency, TF over GST control)"
same,binding signal,ELF1,"1.45 fold enrichment (6-mer frequency, TF over GST control)"
same,binding signal,EHF,"1.55 fold enrichment (6-mer frequency, TF over GST control)"
same,binding signal,SPI1,"1.27 fold enrichment (6-mer frequency, TF over GST control)"
same,binding signal,SPIB,"1.22 fold enrichment (6-mer frequency, TF over GST control)"
same,binding signal,ELK3,"1.2 fold enrichment (6-mer frequency, TF over GST control)"
same,binding signal,FEV,"1.28 fold enrichment (6-mer frequency, TF over GST control)"
same,binding signal,ETV5,"1.29 fold enrichment (6-mer frequency, TF over GST control)"
same,binding signal,HSF1,"1.33 fold enrichment (6-mer frequency, TF over GST control)"
same,binding signal,SPIC,"1.43 fold enrichment (6-mer frequency, TF over GST control)"
same,binding signal,ELF4,"1.3 fold enrichment (6-mer frequency, TF over GST control)"
same,binding signal,ELK4,"1.57 fold enrichment (6-mer frequency, TF over GST control)"
same,binding signal,ETV2,"1.53 fold enrichment (6-mer frequency, TF over GST control)"
same,binding signal,ELF3,"1.11 fold enrichment (6-mer frequency, TF over GST control)"
same,binding signal,CRX,"1.33 fold enrichment (6-mer frequency, TF over GST control)"
same,binding signal,ETV1,"1.32 fold enrichment (6-mer frequency, TF over GST control)"
